Experimental data reported in PubChem BioAssay.
The source made the active and inactive calls. The rule behind the calls is not given here.

Biological target: L-lactate dehydrogenase (Plasmodium falciparum (isolate CDC / Honduras)) (UniProt Q27743)
Assay: PfLDH activity inhibition – cell lysate, 3D7 strain, counter-screen for P. falciparum growth inhibition project (AID 2304);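 note: 0% = vehicle and 100% = reference inhibitor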
Conditions: P. falciparum 3D7 crude extract, LDH APAD/NBT absorbance; at 2 µM; active compounds read high

Chain of L-lactate dehydrogenase (Plasmodium falciparum (isolate CDC / Honduras)) (Q27743 whole entry, looked up): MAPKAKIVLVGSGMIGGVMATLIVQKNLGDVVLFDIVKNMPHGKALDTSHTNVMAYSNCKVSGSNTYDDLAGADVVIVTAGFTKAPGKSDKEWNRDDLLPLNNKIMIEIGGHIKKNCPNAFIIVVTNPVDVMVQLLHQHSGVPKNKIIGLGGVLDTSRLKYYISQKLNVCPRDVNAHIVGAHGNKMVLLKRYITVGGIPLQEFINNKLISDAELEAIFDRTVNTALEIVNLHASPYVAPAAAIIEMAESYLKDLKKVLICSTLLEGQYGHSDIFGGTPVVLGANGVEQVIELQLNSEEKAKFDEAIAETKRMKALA

| Structure (SMILES) | inhibition |
| --- | --- |
| Cc1nc(-c2cccc(NCc3ccccc3)c2)[nH]c1C | 1% (inactive) |
| CS(=O)(=O)NCCCNCc1ccc(-c2cccc(-c3nc4ccc(F)cc4[nH]3)c2)cc1 | 5% (inactive) |
| C=CCNc1cc(-c2ccccn2)nc(-c2ccccn2)n1 | -2% (inactive) |
| O=C(Nc1cccc(C(F)(F)F)c1)c1ccc(S(=O)(=O)NCC2CCCN2CC2CCCCC2)cc1 (stereo not drawn) | -5% (inactive) |
| Cc1cc(CN2CCC(Nc3ncc(-c4ccsc4)c4nc(C(F)(F)F)ccc34)CC2)no1 | -3% (inactive) |
| Oc1cccc2ccc(Nc3ccccn3)nc12 | 3% (inactive) |
| C=C[C@]1(C)C[C@@H](OC(=O)c2cncn(COC)c2=O)[C@]2(C)[C@H](C)CC[C@]3(CCC(=O)[C@H]32)[C@@H](C)[C@@H]1O | -1% (inactive) |
| Cc1cc(C(=O)CN2C(=O)NC3(CCOc4ccccc43)C2=O)c(C)n1Cc1ccc(F)cc1 (stereo not drawn) | 0% (inactive) |
| CCCN(CCC)CCCOc1ccc(C(=O)c2c(-c3ccc(OCCCN(CCC)CCC)cc3)oc3ccc(Cl)cc23)cc1 | -8% (inactive) |
| CCN(CC)C(=NCCCCCCN=C(/N=C(\N)Nc1ccc(Cl)c(Cl)c1)N(CC)CC)/N=C(\N)Nc1ccc(Cl)c(Cl)c1 | -3% (inactive) |
| COc1ccc(CNc2nc(NCc3ccc(C(F)(F)F)cc3)c3cc(OC)c(OC)cc3n2)cc1OC | -3% (inactive) |
| COc1ccc2nccc(N3CCC(O)(CCNCc4ccc5c(n4)NC(=O)CS5)CC3)c2n1 | 0% (inactive) |
| COc1cc(Cc2cnc(N)nc2N)cc(OCCCOc2ccccc2)c1OC | -4% (inactive) |
| CC1CCCC(NCc2c(O)ccc3ccccc23)C1 (stereo not drawn) | 1% (inactive) |
| COc1ccc2nc3cc(Cl)ccc3c(NCc3ccccc3)c2c1 | 5% (inactive) |
| COc1cc2nc(C)nc(Nc3ccc(Oc4ccccc4)cc3)c2cc1OC | 6% (inactive) |
| O=C(NCc1ccc(F)cc1)Nc1cccc(-c2ccc(-c3nc4ccc(F)cc4[nH]3)cc2)c1 | -3% (inactive) |
| CC1N=C(N)N=C(N)N1OCc1cccc2ccccc12 (stereo not drawn) | -2% (inactive) |
| O=C(Nc1ccc2c(c1)CCNCC2)Nc1ccc2ccccc2c1 | -1% (inactive) |
| O=C(C=Cc1ccc(Cl)c(Cl)c1)NCCCCCN1CCC(CCNC(=O)c2cccc3ccccc23)CC1 | 4% (inactive) |

| Structure (SMILES) | inhibition |
| --- | --- |
| C(=NNc1ccnc2ccccc12)c1ccncc1 | -2% (inactive) |
| COc1cc2c(cc1S(=O)(=O)c1ccc(NC(=O)c3cccc(C(F)(F)F)c3)cc1)CCN(C)CC2 | 3% (inactive) |
| CC(=O)C1=NN(c2ccc(C)cc2)C(c2cccs2)N1c1ccccc1 (stereo not drawn) | -4% (inactive) |
| CCNc1cc(C(=O)N[C@@H](Cc2ccccc2)[C@H](O)CNC(C)(C)c2cccc(OC)c2)cc(N2CCCC2=O)c1 | -6% (inactive) |
| COc1cc(Cc2cnc(N)nc2N)cc(OCCCCCC(N)=O)c1OC | 0% (inactive) |
| CS(=O)(=O)NCCCNCc1ccc(-c2ccc(-c3nc4ccc(C(F)(F)F)cc4[nH]3)cc2)cc1 | 1% (inactive) |
| O=C(Cc1cccs1)NC(CCCN1CCC(Oc2cccc(Cl)c2)CC1)c1ccc(Cl)c(Cl)c1 (stereo not drawn) | 3% (inactive) |
| COc1ccc(-c2cnc(N)c(-c3nc4ccc(Br)cc4[nH]3)c2)cc1 | 2% (inactive) |
| Cc1ccc(F)c(NC(=O)c2c(-c3c(F)cccc3Cl)noc2C)c1 | 0% (inactive) |
| COc1ccc(CNc2nccc3ccc(-c4ccc5nccn5c4)cc23)cc1 | -4% (inactive) |
| CN(C)C(=O)CCCn1c(CNCCCNc2cc(=O)c3ccccc3[nH]2)cc2c(Cl)cc(Cl)cc21 | -1% (inactive) |
| CN1CCc2cc(NS(=O)(=O)c3ccc(-c4ccc(Cl)s4)cc3)c(N3CCCCC3)cc2CC1 | 3% (inactive) |
| Cc1ccc(C(C#N)c2ccc3c(C(F)(F)F)cc(C(F)(F)F)nc3n2)cc1 (stereo not drawn) | 2% (inactive) |
| CN(C)CCNCc1ncsc1-c1ccc2c(Nc3ccc(F)cc3Cl)ccnc2c1 | 0% (inactive) |
| O=C(/C=C/c1ccc(Cl)c(Cl)c1)N1CCC(CNCc2cccc3cc[nH]c23)CC1 | -2% (inactive) |
| CC(=O)Nc1ccc(OCCCCN(Cc2ccccc2C(F)(F)F)c2ccc(C(F)(F)F)c(C#N)c2)c(Cl)c1 | -1% (inactive) |
| CS(=O)(=O)N(c1cccc(F)c1)c1cc(C(=O)N[C@@H](Cc2ccccc2)[C@H](O)CNCc2cccc(C(F)(F)F)c2)cc(N2CCCC2=O)c1 | 1% (inactive) |
| CCCCOC(=O)C1=C(C)NC2=C(C(=O)CC(c3ccc(OC)c(OC)c3)C2)C1c1ccc(O)cc1 (stereo not drawn) | 2% (inactive) |
| Cc1nn(-c2ccccc2)nc1C(=O)N(Cc1ccc(-c2ccc(CNCCc3ccc(S(C)(=O)=O)cc3)cn2)cc1)C(C)CN(C)C (stereo not drawn) | -8% (inactive) |

Test system: not listed separately
Assay: inhibition of 3D7 malaria parasite growth – strain 3D7 (AID 2306);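 note: 0% = DMSO wells and 100% = chloroquine plus artemisinin control wells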
Conditions: P. falciparum 3D7 erythrocytic growth, LDH absorbance, 72 h; at 2 µM; active compounds read high

| Structure (SMILES) | growth inhibition |
| --- | --- |
| Cc1nc(-c2cccc(NCc3ccccc3)c2)[nH]c1C | 101% (active) |
| CS(=O)(=O)NCCCNCc1ccc(-c2cccc(-c3nc4ccc(F)cc4[nH]3)c2)cc1 | 98% (active) |
| C=CCNc1cc(-c2ccccn2)nc(-c2ccccn2)n1 | 94% (active) |
| O=C(Nc1cccc(C(F)(F)F)c1)c1ccc(S(=O)(=O)NCC2CCCN2CC2CCCCC2)cc1 (stereo not drawn) | 98% (active) |
| Cc1cc(CN2CCC(Nc3ncc(-c4ccsc4)c4nc(C(F)(F)F)ccc34)CC2)no1 | 81% (active) |
| Oc1cccc2ccc(Nc3ccccn3)nc12 | 99% (active) |
| C=C[C@]1(C)C[C@@H](OC(=O)c2cncn(COC)c2=O)[C@]2(C)[C@H](C)CC[C@]3(CCC(=O)[C@H]32)[C@@H](C)[C@@H]1O | 96% (active) |
| Cc1cc(C(=O)CN2C(=O)NC3(CCOc4ccccc43)C2=O)c(C)n1Cc1ccc(F)cc1 (stereo not drawn) | 95% (active) |
| CCCN(CCC)CCCOc1ccc(C(=O)c2c(-c3ccc(OCCCN(CCC)CCC)cc3)oc3ccc(Cl)cc23)cc1 | 96% (active) |
| CCN(CC)C(=NCCCCCCN=C(/N=C(\N)Nc1ccc(Cl)c(Cl)c1)N(CC)CC)/N=C(\N)Nc1ccc(Cl)c(Cl)c1 | 94% (active) |
| COc1ccc(CNc2nc(NCc3ccc(C(F)(F)F)cc3)c3cc(OC)c(OC)cc3n2)cc1OC | 103% (active) |
| COc1ccc2nccc(N3CCC(O)(CCNCc4ccc5c(n4)NC(=O)CS5)CC3)c2n1 | 99% (active) |
| COc1cc(Cc2cnc(N)nc2N)cc(OCCCOc2ccccc2)c1OC | 94% (active) |
| CC1CCCC(NCc2c(O)ccc3ccccc23)C1 (stereo not drawn) | 93% (active) |
| COc1ccc2nc3cc(Cl)ccc3c(NCc3ccccc3)c2c1 | 101% (active) |
| COc1cc2nc(C)nc(Nc3ccc(Oc4ccccc4)cc3)c2cc1OC | 101% (active) |
| O=C(NCc1ccc(F)cc1)Nc1cccc(-c2ccc(-c3nc4ccc(F)cc4[nH]3)cc2)c1 | 101% (active) |
| CC1N=C(N)N=C(N)N1OCc1cccc2ccccc12 (stereo not drawn) | 93% (active) |
| O=C(Nc1ccc2c(c1)CCNCC2)Nc1ccc2ccccc2c1 | 84% (active) |
| O=C(C=Cc1ccc(Cl)c(Cl)c1)NCCCCCN1CCC(CCNC(=O)c2cccc3ccccc23)CC1 | 85% (active) |

| Structure (SMILES) | growth inhibition |
| --- | --- |
| C(=NNc1ccnc2ccccc12)c1ccncc1 | 95% (active) |
| COc1cc2c(cc1S(=O)(=O)c1ccc(NC(=O)c3cccc(C(F)(F)F)c3)cc1)CCN(C)CC2 | 92% (active) |
| CC(=O)C1=NN(c2ccc(C)cc2)C(c2cccs2)N1c1ccccc1 (stereo not drawn) | 89% (active) |
| CCNc1cc(C(=O)N[C@@H](Cc2ccccc2)[C@H](O)CNC(C)(C)c2cccc(OC)c2)cc(N2CCCC2=O)c1 | 100% (active) |
| COc1cc(Cc2cnc(N)nc2N)cc(OCCCCCC(N)=O)c1OC | 90% (active) |
| CS(=O)(=O)NCCCNCc1ccc(-c2ccc(-c3nc4ccc(C(F)(F)F)cc4[nH]3)cc2)cc1 | 100% (active) |
| O=C(Cc1cccs1)NC(CCCN1CCC(Oc2cccc(Cl)c2)CC1)c1ccc(Cl)c(Cl)c1 (stereo not drawn) | 86% (active) |
| COc1ccc(-c2cnc(N)c(-c3nc4ccc(Br)cc4[nH]3)c2)cc1 | 100% (active) |
| Cc1ccc(F)c(NC(=O)c2c(-c3c(F)cccc3Cl)noc2C)c1 | 90% (active) |
| COc1ccc(CNc2nccc3ccc(-c4ccc5nccn5c4)cc23)cc1 | 95% (active) |
| CN(C)C(=O)CCCn1c(CNCCCNc2cc(=O)c3ccccc3[nH]2)cc2c(Cl)cc(Cl)cc21 | 89% (active) |
| CN1CCc2cc(NS(=O)(=O)c3ccc(-c4ccc(Cl)s4)cc3)c(N3CCCCC3)cc2CC1 | 98% (active) |
| Cc1ccc(C(C#N)c2ccc3c(C(F)(F)F)cc(C(F)(F)F)nc3n2)cc1 (stereo not drawn) | 96% (active) |
| CN(C)CCNCc1ncsc1-c1ccc2c(Nc3ccc(F)cc3Cl)ccnc2c1 | 100% (active) |
| O=C(/C=C/c1ccc(Cl)c(Cl)c1)N1CCC(CNCc2cccc3cc[nH]c23)CC1 | 85% (active) |
| CC(=O)Nc1ccc(OCCCCN(Cc2ccccc2C(F)(F)F)c2ccc(C(F)(F)F)c(C#N)c2)c(Cl)c1 | 96% (active) |
| CS(=O)(=O)N(c1cccc(F)c1)c1cc(C(=O)N[C@@H](Cc2ccccc2)[C@H](O)CNCc2cccc(C(F)(F)F)c2)cc(N2CCCC2=O)c1 | 98% (active) |
| CCCCOC(=O)C1=C(C)NC2=C(C(=O)CC(c3ccc(OC)c(OC)c3)C2)C1c1ccc(O)cc1 (stereo not drawn) | 90% (active) |
| Cc1nn(-c2ccccc2)nc1C(=O)N(Cc1ccc(-c2ccc(CNCCc3ccc(S(C)(=O)=O)cc3)cn2)cc1)C(C)CN(C)C (stereo not drawn) | 101% (active) |
